# A selection: hits, their analogues and other compounds. The true share with any hit is near 2.5%.
# PKA-R2B act: PKA-R2B complex activation; PKA-R2B holoenzyme dissociation, Cy5-IP20 fluorescence polarization; R2B truncated from residue 108, S112A mutant; 0% DMSO only, 100% 113 µM cGMP; activation, % at 11.4 µM; actives 0.079% (n = 340,000);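 active means activation above a cutoff set at the mean over all compounds plus 3 SD, cut at about 18% in these data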;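 further: higher means more holoenzyme dissociation and a rise in polarization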
# Target sequence (P31323 whole entry, looked up, other chains not shown, the tested form may be a part): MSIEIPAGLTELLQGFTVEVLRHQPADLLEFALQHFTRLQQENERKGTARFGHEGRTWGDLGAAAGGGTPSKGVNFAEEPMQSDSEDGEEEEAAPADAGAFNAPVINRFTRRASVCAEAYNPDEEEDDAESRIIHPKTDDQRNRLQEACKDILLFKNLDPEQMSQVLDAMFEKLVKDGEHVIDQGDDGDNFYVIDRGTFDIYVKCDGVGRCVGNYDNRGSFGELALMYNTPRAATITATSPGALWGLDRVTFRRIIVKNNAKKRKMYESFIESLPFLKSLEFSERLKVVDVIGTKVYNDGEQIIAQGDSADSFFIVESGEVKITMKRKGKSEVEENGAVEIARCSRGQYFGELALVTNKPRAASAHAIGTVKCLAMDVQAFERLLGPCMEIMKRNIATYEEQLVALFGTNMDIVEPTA
# CHT PAM: human CHT allosteric activation | B-score at 10 µM | Q9GZV3 | CHT-expressing cells, membrane potential dye, choline EC20; stronger effect = higher value; LV-AA mutant CHT in HEK293 cells | actives 0.49% (n = 310,000);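 active means initial fluorescence not abnormally high and integrated response B-score, plate-corrected, over 3 SD above library mean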
# ANO1 block: mouse TMEM16A channel inhibition, primary screen | Q8BHY3 | HEK293 TMEM16A/YFP iodide influx fluorescence, ionomycin | normalized B-score (activity score, 25-100; higher = stronger inhibition) at 10 µM | actives 1.2% (n = 310,000) | AID 588511;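 active means ratio plate-corrected score three or more library SD toward inhibition, starting fluorescence score within five deviations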;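 further: score derived from kinetic fluorescence span divided by baseline fluorescence per well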
# PKA-R1A act: activates the PKA-R1A holoenzyme complex; P00514+P68181; PKA-R1A dissociation, Cy5-IP20 fluorescence polarization; scaled: DMSO 0%, 113 µM cGMP 100%; activation, % at 11.4 µM; actives 0.083% (n = 340,000);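 active means percent activation above the mean of all tested compounds plus 3 SD, cut at about 19% in these data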;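 further: higher means more PKAc released from R1A so a rise in polarization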
# CHT block: inhibits the human high affinity choline transporter; CHT-expressing cells, membrane potential dye, choline response; stronger effect = lower value; Q9GZV3; actives 0.86% (n = 310,000); B-score at 10 µM;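 active means B-score over 3 SD under the library average, and starting fluorescence ratio not unusually high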;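 further: choline stimulus applied at its EC90 after an EC20 pre-addition; B-score computed on integrated fluorescence ratio after choline addition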
# TMEM16A act: mouse TMEM16A channel activation, primary screen | actives 0.3% (n = 340,000) | Q8BHY3 | AID 623877 | HEK293 TMEM16A/YFP-H148Q/I152L, iodide quench fluorescence; stronger effect = lower value | B-score at 10 µM;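 active means fluorescence-ratio B-score plate-corrected deviation score at least 3 library SD below zero, with starting fluorescence score within 5 deviations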;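 further: channel opened by trigger with iodide after compound preincubation; score built on the fluorescence ratio of max minus min over baseline; more negative score means more quench and so TMEM16A activation or potentiation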
# CHT activ conf: confirmation of human choline transporter (CHT) activators; actives 91% (n = 2,500); shares compounds with CHT PAM; CHT-expressing cells, membrane potential dye fluorescence (FDSS); % of choline EC20–EC90 response window; HEK293 expressing CHT LV-AA mutant; choline added at its EC20; activation, % at 10 µM;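 active means primary screen active, with duplicate mean activation above negative control mean plus 3 SD, cut at about 11% in these data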
# HEK293 MP dye: counter-screen for CHT activators: effect in parental HEK293 cells. shares compounds with CHT PAM. membrane potential dye fluorescence (FDSS); measured after EC20 choline addition. ratio readout change at 10 µM, hits read low. actives 62% (n = 2,500). AID 623908;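 active means duplicate-averaged ratio beyond 3 SD from buffer wells, up or down, though filed actives are nearly all decreases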
# The depositor's hits bear a star; i = inactive; / = not tested or not shown.
SMILES,PKA-R2B act,CHT PAM,ANO1 block,PKA-R1A act,CHT block,TMEM16A act,CHT activ conf,HEK293 MP dye
N#CC1(Nc2ccccc2)C(=O)Nc2ccccc21 (configuration not stated),-11,i,i,8,i,i,/,/
Cc1cccc(C)c1NC(=S)Nc1ccc(F)cc1,-3,i,i,1,i,i,/,/
CC(=NCCCn1ccnc1)c1c(C)[nH]n(-c2ccc([N+](=O)[O-])cc2)c1=O,-5,7.8*,i,-7,i,i,49*,-44*
COc1ccc(C(=O)CNC2=NCCC2)cc1,5,8.2*,i,5,i,i,57*,-47*
Nc1nc(N2CCN(C(=O)c3ccco3)CC2)nc2ccc(Br)cc12,4,i,i,0,i,i,20*,-32*
O=C(CN1C(=O)COc2ccc(S(=O)(=O)N3CCCCC3)cc21)NCc1ccc(Cl)cc1,1,i,i,3,i,i,/,/
NC(=O)CC(NC(=O)c1ccccc1)c1ccc(NC2CCCC2)c([N+](=O)[O-])c1 (configuration not stated),5,i,i,-10,i,i,/,/
COc1ccc(-c2nc(C#N)c(NCCCN3CCOCC3)o2)cc1,0,i,i,-8,i,i,24*,-21*
COCCn1nnnc1C(c1ccccn1)N1CCN(c2cc(Cl)ccc2C)CC1 (configuration not stated),-16,7.9*,i,-8,i,i,15*,i
Cc1csc(NC(=O)c2ccccc2O)n1,1,i,i,2,i,i,/,/
CN1CCN(c2ccc([N+](=O)[O-])cc2C(=O)N2CCCCC2)CC1,-1,i,i,2,i,i,/,/
O=c1c2ccccc2nc2n1C(CSCc1ccc(Cl)cc1)CS2 (configuration not stated),-2,8.2*,i,1,i,i,11*,i
c1ccc(-c2csc(Nc3cccnc3)n2)nc1,0,i,i,2,i,i,50*,-55*
NCc1ccccc1COc1ccccc1,-11,i,i,-1,i,i,/,/
COc1cc2c(cc1OC)-c1cc3ccc(OC)c(OC)c3c[n+]1CC2,-3,i,i,1,i,i,36*,-24*
O=C(N/N=C/c1cn(Cc2ccccc2)c2ccccc12)c1cc(O)cc(O)c1,-6,i,i,0,i,i,/,/
COC(=O)c1cc2c(=O)n3ccccc3nc2n(Cc2cccnc2)c1=N,/,6.8*,i,/,i,/,40*,-55*
Cc1ccc(NC(=O)CN2C(=O)NC3(CCCCC3C)C2=O)cc1S(=O)(=O)N1CCOCC1 (configuration not stated),-10,/,/,7,/,/,/,/
O=C(COc1cccc(Cl)c1)N/N=C\c1cc2ccccc2nc1Cl,0,i,i,-7,i,i,/,/
Cc1ccc2nc(N/C(=N/S(=O)(=O)c3ccc(F)cc3F)c3ccccc3)sc2c1,0,i,i,2,i,i,/,/
Cc1cc(C)nc(/N=C(\N)N2CCCCC2)n1,-2,6.9*,i,-1,i,i,52*,-41*
Cc1ccc(OCCC(=O)OC(C)C(=O)Nc2ccc(Cl)cn2)cc1 (configuration not stated),-18,i,i,-14,i,i,/,/
NC(=O)CSc1nccn1Cc1ccccc1,5,i,i,-3,i,i,/,/
CN1CCCC1CCNc1ccc2c(=O)c3ccccc3oc2c1 (configuration not stated),-8,6.4*,i,0,i,i,53*,-22*
Cc1cccc(Cn2c(Cc3ccccc3)nc3ccccc32)c1,-5,9.8*,i,-12,i,i,5,i
SMILES,PKA-R2B act,CHT PAM,ANO1 block,PKA-R1A act,CHT block,TMEM16A act,CHT activ conf,HEK293 MP dye
COc1ccc(COC(=O)c2cc([N+](=O)[O-])ccc2N2CCOCC2)cc1F,-2,9.4*,i,13,i,i,67*,i
O=C(COc1ccc(S(=O)(=O)N2CCOCC2)cc1)NCCN1CCOCC1,1,i,i,0,i,i,/,/
COc1ccc(N(CC(C)C)S(=O)(=O)c2nnc(NC(=O)c3ccco3)s2)cc1,-1,i,i,-5,i,i,/,/
CC(NC(=O)CCN1C(=O)c2ccccc2C1=O)c1ccccc1 (configuration not stated),-11,i,i,-1,i,i,/,/
Cc1cc(NC(=O)c2cccc(Br)c2)no1,-8,i,i,-6,i,i,/,/
CCOC(=O)c1[nH]c(C)c(C(=O)Nc2ccc3c(c2)CCC3)c1C,8,i,i,1,i,i,/,/
CCCOc1ccc(N2C(=O)CC(N(Cc3ccco3)C(=O)CCC(=O)O)C2=O)cc1 (configuration not stated),6,i,i,-1,i,i,/,/
CN=C1c2c(-c3ccccc3)c3cc(OC)ccc3n2CCN1C,5,8*,i,5,i,i,43*,-53*
O=C(O)CCSc1nnc(SCC(=O)NC2CCS(=O)(=O)C2)s1 (configuration not stated),5,/,/,8,/,i,/,/
Cc1cccc(COCC(Cc2ccccc2)N2CCN(C(=O)c3cccc(Cl)c3)CCC2=O)c1 (configuration not stated),-8,i,i,-8,i,i,/,/
COc1ccc(OC)c(S(=O)(=O)Nc2ccc(C(C)=O)cc2)c1,11,i,i,-7,i,i,/,/
CCCCCCn1c2c(c(=N)c3c1CCC3)CCC2,3,8.2*,i,-4,i,i,72*,-44*

# High-throughput results from PubChem.
